Measurements published in PubChem BioAssay AID1159580 (chemical genetic matrix, 2015).
Values joined by “and” are separate entries in the source; they are usually repeats but may differ in a detail not shown here. Equal values may be shown once. In all, about 5,500 compounds went through this assay and about 2,000 (36%) were called active. Another 18% or so got no clear call; they are omitted. No stated cut-off is given here; in the data, active means normalized growth mostly below about 0.91 (no sharp cut-off); inconclusive means no clear call, values can overlap the other calls; inactive means mostly above about 0.92. This is one part of the list.

Test: chemical genetic growth profiling, strain panel (AID 1159580);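 further: tested at 20 µM; growth read once vehicle control cultures reached saturation at 30 °C; 1 = growth at the plate median or of vehicle wells; lower values mean less growth of the strain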
Settings: S. cerevisiae deletion strains, growth OD

Measured: normalized growth

CCC1C(=O)OCC1Cc1cncn1C (stereo not given)
inactive: locus YAL013W, strain DEP1, hits give low values 1.01 and 0.986 | locus YAL021C, strain ccr4, hits give low values 1.01 | locus YAL026C, strain drs2, hits give low values 1.01 and 1.02 | locus YAL030W, strain snc1, hits give low values 1.03 and 1.01 | locus YAL040C, strain CLN3, hits give low values 1.04 and 1.02 | locus YBL061C, strain skt5, hits give low values 1.03 and 1.02 | locus YBR009C, strain hhf1, hits give low values 1.01 and 1 | locus YBR021W, strain FUR4, hits give low values 0.985 and 1 | locus YBR023C, strain chs3, hits give low values 1.03 and 1.02 | locus YBR171W, strain sec66, hits give low values 1.02 and 1.03 | locus YBR229C, strain ROT2, hits give low values 1.01 | locus YBR231C, strain swc5, hits give low values 1.02 and 1.01 | locus YBR279W, strain paf1, hits give low values 1.03 and 1.01 | locus YCL011C, strain gbp2, hits give low values 1.03 and 1.02 | locus YCL016C, strain dcc1, hits give low values 1.03 and 1.02 | locus YCL029C, strain bik1, hits give low values 1.03 and 0.998 | locus YCL061C, strain MRC1 (second series), hits give low values 1.01 and 0.993 | locus YCL061C, strain MRC1, hits give low values 1.01 | locus YCL069W, strain vba3, hits give low values 1.02 and 1.01 | locus YCR088W, strain abp1, hits give low values 1.02 and 1 | locus YDL005C, strain med2, hits give low values 1.01 and 1.03 | locus YDL035C, strain GPR1, hits give low values 1.01 | locus YDL040C, strain nat1, hits give low values 1.02 and 1.01 | locus YDL074C, strain BRE1, hits give low values 1.02 and 1.03 | locus YDL101C, strain DUN1, hits give low values 1.02 | locus YDL134C, strain PPH21, hits give low values 1.01 and 1.02 | locus YDL185W, strain tfp1, hits give low values 1.02 and 1 | locus YDL192W, strain arf1, hits give low values 1.02 and 1 | locus YDR001C, strain nth1, hits give low values 1.01 and 1 | locus YDR069C, strain doa4, hits give low values 1.01 and 1.02 | locus YDR101C, strain arx1, hits give low values 1.02 and 0.975 | locus YDR137W, strain rgp1, hits give low values 1.05 and 1.1 | locus YDR159W, strain sac3, hits give low values 1.01 and 1.02 | locus YDR162C, strain NBP2, hits give low values 1.01 and 1.05 | locus YDR195W, strain ref2 1 and 0.98 | locus YDR297W, strain sur2, hits give low values 1.02 | locus YDR318W, strain mcm21, hits give low values 1.03 and 0.997 | locus YDR334W, strain swr1, hits give low values 1.01 and 1.02 | locus YDR335W, strain msn5, hits give low values 1.02 | locus YDR363W, strain ESC2, hits give low values 1.03 and 1.01 | locus YDR388W, hits give low values 1.02 and 0.992 | locus YDR392W, strain spt3, hits give low values 0.976 and 0.974 | locus YDR502C, strain sam2, hits give low values 1.04 and 1.01 | locus YEL003W, strain gim4, hits give low values 1.01 and 1.02 | locus YEL037C, strain rad23, hits give low values 1.01 | locus YEL061C, strain CIN8 (second series), hits give low values 1.02 and 1.03 | locus YEL061C, strain CIN8, hits give low values 1.01 | locus YER002W, strain NOP16, hits give low values 1.02 and 0.975 | locus YER015W, strain faa2, hits give low values 1.02 and 1.01 | locus YER016W, strain bim1, hits give low values 1.01 | locus YER110C, hits give low values 1.02 and 0.99 | locus YER111C, strain swi4, hits give low values 1.02 | locus YER155C, strain BEM2 (second series), hits give low values 1.01 and 1.03 | locus YER155C, strain BEM2, hits give low values 0.99 and 1 | locus YER167W, strain BCK2, hits give low values 1.01 and 1.02 | locus YFR010W, strain ubp6, hits give low values 1.03 and 1 | locus YGL078C, strain dbp3, hits give low values 1.01 and 1 | locus YGL086W, strain mad1, hits give low values 1 and 0.996 | locus YGL167C, strain pmr1, hits give low values 1.03 | locus YGL173C, strain kem1, hits give low values 1.01 | locus YGL227W, strain vid30, hits give low values 1.02 | locus YGL240W, strain doc1, hits give low values 1.01 | locus YGL248W, strain PDE1, hits give low values 1.01 and 1.02 | locus YGL253W, strain hxk2, hits give low values 1.01 | locus YGR078C, strain PAC10, hits give low values 1.04 and 1 and 1.02 | locus YGR135W, strain pre9, hits give low values 1.01 | locus YGR229C, strain SMI1, hits give low values 1.02 and 1 and 0.999 | locus YGR252W, strain gcn5, hits give low values 0.969 and 0.983 | locus YHR013C, strain ard1, hits give low values 1.06 and 1.01 | locus YHR027C, strain rpn1, hits give low values 1.02 | locus YHR030C, strain SLT2, hits give low values 1.01 and 0.975 | locus YHR079C, strain IRE1 (second series), hits give low values 1.03 and 0.989 | locus YHR079C, strain IRE1, hits give low values 0.975 | locus YHR094C, strain hxt1, hits give low values 1.02 and 0.997 | locus YHR129C, strain ARP1, hits give low values 1.01 | locus YHR142W, strain chs7, hits give low values 1.03 and 1.01 | locus YHR200W, strain rpn10, hits give low values 1.01 and 0.999 | locus YIL066C, strain RNR3, hits give low values 1.02 and 1.01 | locus YIL073C, strain SPO22, hits give low values 1.06 and 1.02 | locus YIL125W, strain kgd1, hits give low values 0.997 and 1.01 | locus YIR030C, strain dcg1, hits give low values 1.02 and 0.993 | locus YJL092W, strain hpr5, hits give low values 1.01 | locus YJL095W, strain BCK1 (second series), hits give low values 1.02 | locus YJL095W, strain BCK1, hits give low values 1.03 and 0.988 and 1.01 | locus YJL115W, strain asf1, hits give low values 1.01 and 1.02 | locus YJL129C, strain trk1, hits give low values 1.04 and 1.03 | locus YJL134W, strain LCB3, hits give low values 1.01 | locus YJL154C, strain vps35, hits give low values 1.02 and 1.01 | locus YJL164C, strain tpk1, hits give low values 1.01 and 1.02 | locus YJL166W, strain qcr8, hits give low values 1.02 | locus YJL168C, strain set2, hits give low values 1.01 and 0.999 | locus YJL187C, strain SWE1 (second series), hits give low values 1.02 and 1.01 | locus YJL187C, strain SWE1, hits give low values 1.02 and 1.01 | locus YJR043C, strain POL32, hits give low values 1.02 and 1 | locus YJR066W, strain TOR1, hits give low values 0.971
